Screening data from PubChem.
D2 ag-1 – agonists of human D2 dopamine receptor (beta-arrestin) | P14416 | DiscoveRx PathHunter D2 beta-arrestin, luminescence, 90 min; 100% = 57 uM dopamine signal | activation, % (no concentration beside the values) | hit rate 0.084% among 360,000; in the data active means activation above about 40%
Target sequence (P14416 whole entry, looked up): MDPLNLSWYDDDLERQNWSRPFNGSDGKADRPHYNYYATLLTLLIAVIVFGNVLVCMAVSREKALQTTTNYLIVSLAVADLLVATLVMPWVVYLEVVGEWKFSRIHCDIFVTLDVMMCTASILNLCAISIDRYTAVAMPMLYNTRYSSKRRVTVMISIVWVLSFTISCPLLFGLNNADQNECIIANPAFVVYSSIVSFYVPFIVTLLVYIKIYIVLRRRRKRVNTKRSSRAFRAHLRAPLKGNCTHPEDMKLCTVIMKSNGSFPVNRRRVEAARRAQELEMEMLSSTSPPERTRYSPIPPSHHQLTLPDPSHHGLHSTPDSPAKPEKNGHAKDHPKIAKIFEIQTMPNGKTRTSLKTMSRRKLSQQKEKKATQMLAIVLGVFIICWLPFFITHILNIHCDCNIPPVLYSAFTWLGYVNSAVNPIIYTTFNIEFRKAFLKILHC
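Agonist mode: compounds alone added to overnight-plated D2 PathHunter cells for 90 min at 37 C, with 57 uM final dopamine (EC100) defining full response. Beta-arrestin recruitment detected by chemiluminescent reagent, read after 1 h at ambient temperature.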
D2 PAM-1 – potentiates the human D2 dopamine receptor allosterically | DiscoveRx D2 beta-arrestin cells, luminescence, 90 min; 100% = 57 uM dopamine signal | potentiation, % (test concentration not listed) | hit rate 0.23% among 360,000; in the data active means potentiation above about 50%
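PathHunter beta-arrestin assay in DiscoveRx D2 cells. Compounds were added with an EC20 of dopamine (50 nM final) for 90 min at 37 deg C. Luminescence was read 1 h after detection reagent, with 57 uM dopamine as the EC100 control.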
D2 PAM-2 – positively modulates the human D2 dopamine receptor allosterically | P14416 | HEK293 T-REx D2, calcium flux, EC20 dopamine potentiation | potentiation, % at 10 µM | hit rate 0.34% among 340,000;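 active means potentiation over 3 SD above the plate norm, cut at about 30% in these data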; further: 0% is about no effect
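Potentiation of an EC20 dopamine calcium response measured kinetically over 180 s, after a preceding 180 s compound-only read flagging agonists. Cells: inducible Hek293 Trex D2 line, 4000/well, cultured overnight at 30 C before dye loading.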
D2 ag-2 – agonists of human D2 dopamine receptor; P14416; HEK293 T-REx D2 cells, calcium flux agonist mode; activation, % at 2 µM; hit rate 0.53% among 340,000; AID 485358;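 active means activation over 3 SD above normal in the single-dose calcium agonist read, cut at about 30% in these data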; further: 0% is about no effect
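HEK293 Trex D2 cells, tetracycline-induced, o/n 30 C 5% CO2; no-wash Ca dye, RT 30–90 min; 10-cycle baseline, 23 nl cpd added, kinetic Ca read 180 s; agonist hits = positive Ca response.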
D2 antag – D2 dopamine receptor (human) antagonism; P14416; HEK293 TREx D2 cells, calcium flux, dopamine EC80; inhibition, % at 10 µM; hit rate 2% among 340,000; AID 485344; in the data active means inhibition above about 30%; inactive means below that, where a call was filed; further: 0% is about no effect
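Calcium mobilization kinetics were recorded at 1 s intervals in tetracycline-induced HEK293 T-REx D2 cells, first for 180 s after compound addition and then 180 s after EC80 dopamine.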
An asterisk follows results filed as active; ? = inconclusive; / = no result given. A selection: hits, their analogues and other compounds. The true share with any hit is near 2.4%.

SMILES | D2 ag-1 | D2 PAM-1 | D2 PAM-2 | D2 ag-2 | D2 antag
O=C(NCc1cccs1)C1CCCN1C(=O)Nc1ccccc1 (stereo not drawn) | 0 | -14 | -9 | 1 | 5
COc1cccc(OC)c1C(=O)OCC(=O)N1CC(C)CC(C)C1 (stereo not drawn) | -1 | -14 | 1 | 0 | 32*
COc1ccc2c(=O)c3c(=O)n(CCc4ccccc4)c(C)nc3oc2c1 | 1 | 0 | / | / | /
O=C(NCCN1CCCC1)c1ccc2c(c1)N(Cc1ccc(F)cc1)C(=O)c1ccccc1S2=O (stereo not drawn) | -1 | -8 | 8 | 1 | -5
COc1ccc(S(=O)(=O)c2c(O)c3ccc(C(=O)NCc4ccccc4)cc3[nH]c2=O)cc1 | / | / | 3 | 0 | /
O=C(COc1ccc(Cl)cc1)Nc1ccc2c(c1)CCC2 | -2 | -22 | -23 | 1 | 39*
CCOC(=O)C1CCN(Cc2ccc3ccccc3c2)CC1 | 0 | -3 | -16 | 13 | 9
CCOC(=O)[C@@H]1[C@H]2COc3ccccc3[C@H]2N2C(=O)N(c3cccc(C)c3)C(=O)[C@]12C | -6 | -5 | / | / | /
Nc1ccc2oc(-c3ccccc3Cl)cc(=O)c2c1O | 4 | 2 | 4 | 0 | 50*
Nc1nc(CN2CCN(Cc3ccccc3)CC2)nc(N2CCCc3ccccc32)n1 | -2 | -6 | -23 | 0 | 63*
COCCNC(=O)C1CCCN(S(=O)(=O)c2ccc3c(ccn3C)c2)C1 (stereo not drawn) | / | / | 9 | -1 | /
COc1cc(/C=C2\SC(=O)N(Cc3ccc(F)cc3)C2=O)cc([N+](=O)[O-])c1O | -2 | -1 | 3 | -2 | 31*
Brc1ccccc1CN1CCN(Cc2c[nH]c3ccccc23)CC1 | -5 | -15 | / | / | /
CN(Cc1ccccc1)C(=O)c1cccc(NC(=O)c2ccco2)c1 | -5 | -5 | -8 | 0 | -8
COc1ccc(CC2(CO)CCN(Cc3cnn(-c4ccccc4OC)c3)CC2)cc1 | -5 | -24 | -16 | 1 | 79*
COC(=O)c1sc2cccc(F)c2c1S(=O)(=O)N1CCN(c2ccccc2OC)CC1 | / | / | 6 | 2 | /
COc1ccc(CCNC(=O)c2cc3c(=O)n(C)c4cc(Cl)ccc4c3s2)cc1OC | / | / | 0 | 0 | /
O=C(c1cc2ccccc2[nH]1)N(Cc1cccnc1)CC1CCCN(C2CCCCC2)C1 (stereo not drawn) | 0 | -26 | -12 | 0 | 39*
O=C(O)COc1ccc2c3c(c(=O)oc2c1)CCC3 | -5 | -20 | 2 | 0 | 39*
CCN1CCN(c2nc3c(C)cccn3c(=O)c2/C=C(\C#N)S(=O)(=O)c2ccccc2)CC1 | 0 | -7 | / | 0 | 37*
COc1cc(C(=O)O/N=C(\N)c2cccc([N+](=O)[O-])c2)cc(OC)c1OC | ? | 55* | 15 | 0 | 2
Cc1cnc(C(=O)OCC(=O)NCc2ccccc2)cn1 | 0 | -3 | 8 | 0 | -2
CON(C)S(=O)(=O)c1cccc(C(=O)Nc2ccc(S(=O)(=O)NC3=NCCCCC3)cc2)c1 | 0 | -18 | -4 | -1 | 33*
O=C(O)c1ccc2c(c1)OCCOCCOCCOCCOCCO2 | -2 | -7 | -5 | -1 | -22
Cc1cccc2c1N(Cc1ccccc1OCCC(C)C)C(=O)C2=O | / | / | 0 | -1 | /
SMILES | D2 ag-1 | D2 PAM-1 | D2 PAM-2 | D2 ag-2 | D2 antag
COc1cc(C)cc2oc(=O)c(CC(=O)N3CCN(C(=O)C4COc5ccccc5O4)CC3)c(C)c12 (stereo not drawn) | 5 | 12 | 3 | -1 | 37*
COC(=O)C1C(O)CCC2CN3CCc4c([nH]c5ccccc45)C3CC21 (stereo not drawn) | 3 | -8 | -23 | -2 | 50*
O=C(N/N=C/C=C\c1ccccc1[N+](=O)[O-])c1ccccn1 | -4 | -16 | -21 | -1 | 81*
O=C(NC1CC2CCCC(C1)N2Cc1cccs1)N1CCOCC1 (stereo not drawn) | -2 | -39 | / | / | /
Cc1cc(Cl)ccc1NC(=O)c1cc(S(=O)(=O)N2CCOCC2)cn1C | / | / | -5 | / | /
COc1ccc(Cl)cc1NC(=S)N1CCN(c2ccccn2)CC1 | 2 | -4 | -8 | 21 | 35*
O=C(CN1CCN(Cc2ccccc2)CC1)Nc1cccc(C(F)(F)F)c1 | -2 | -14 | -24 | 0 | 39*
COCCCNC(=O)CSc1nc(-c2cccc(F)c2)[nH]c1-c1ccccc1 | / | / | 12 | 0 | /
Cc1ccc(NC(=S)NC2CCN(Cc3ccccc3)CC2)c(C)c1 | -1 | -35 | -21 | 0 | 47*
Cc1ccc(OCCCNCCO)c(Br)c1 | 0 | -29 | -14 | 1 | 39*
COc1ccc(-c2cc3c(=O)n(CC(=O)NCc4ccc(Cl)cc4)ncn3n2)cc1 | -4 | -2 | -1 | 0 | -18
O=C(NN1C(=O)c2cc(Br)ccc2NC1c1ccccc1Cl)c1ccncc1 (stereo not drawn) | -4 | -20 | / | / | /
CCNC(=S)NC1CC2CCCC(C1)N2Cc1ccc(C)cc1 (stereo not drawn) | -3 | -76 | -20 | 1 | 82*
CN1CCN(C2=Nc3ccccc3Oc3ccc(Cl)cc32)CC1 | -6 | -36 | -31 | -1 | 91*
O=C(CCl)Nc1ncc(S(=O)(=O)c2ccc([N+](=O)[O-])cc2)s1 | ? | 6 | / | / | /
CC(=NO)c1ccc2c(c1)C(=NO)c1ccccc1-2 | 13 | 83* | / | / | /
COc1ccc(Cl)cc1C(=O)NCCS(=O)(=O)N1CCN(c2ccccc2OC)CC1 | / | / | -11 | / | /
COc1ccc(-c2c3c(=O)n(C)c(=O)n(C)c3c3n2-c2ccccc2NC3c2ccc(OC)cc2)cc1 (stereo not drawn) | / | / | -7 | 1 | /
COC(=O)Cc1ccc(NC(=S)N2CCN(c3ccc(OC)cc3)CC2)cc1 | -2 | -6 | 5 | 0 | -9
COc1ccc(Cn2c3nc4ccccc4nc3c3c(=O)n(Cc4ccco4)cnc32)cc1 | / | / | 6 | 1 | 40*
COc1ccc(-n2nc([N+](=O)[O-])c(=NCc3ccc4c(c3)OCO4)n2O)cc1 | ? | 122* | -12 | -1 | -1
COc1c(C)cccc1C(=O)Nc1cccc2ccc(C)nc12 | / | / | -8 | / | /
CCCS(=O)(=O)N1CCCC(C(=O)NCCCN2CCN(c3ccccc3F)CC2)C1 (stereo not drawn) | 14 | -19 | -19 | 69* | 38*
CC1CCN(S(=O)(=O)c2ccc3ncn(CC(=O)N4CCN(C)CC4)c(=O)c3c2)CC1 | -5 | -4 | 12 | 0 | 48*
CCOCCCNc1nc2c(C)cccn2c(=O)c1/C=C1\SC(=S)N(CC(C)C)C1=O | -1 | 0 | 5 | 5 | 18
